Screens: PubChem, National Center for Advancing Translational Sciences (NCATS)
Compounds with a hit are over-represented: about 19% of the library has one in this group of screens.
IL1B secr inh: blocks inflammasome-driven IL-1 beta release; THP-1 LPS/ATP IL-1B secretion, AlphaLISA, 16 h; stronger effect = lower value; activity change, % at 57.5 µM; 4.7% of 360,000 active; AID 743279; in the data active = activity change below about -50%; inconclusive = mostly about -30% to -49%
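Secreted IL-1B measured by AlphaLISA bead assay after 16 h compound exposure of THP-1 cells; compounds (final up to 57.5 uM) added 1 h before LPS (250 ng/mL) and ATP (1.25 mM) stimulation; lower signal means less secretion.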
HT1080NT lethal: kills 2HG-producing HT-1080-NT fibrosarcoma cells. HT-1080-NT fibrosarcoma viability, CellTiter-Glo ATP luminescence, 48 h. Potency, µM (series often up to 46.1 µM), without a hit: at the highest dose activity, negative = less viability, hits mostly cytotoxic. 1.6% of 360,000 active. AID 686970;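 also: NT is the 2HG producing partner of a matched IDH1 knockdown line; potency is read from the fitted curve at half-maximal effect; 0% = DMSO-treated cells and -100% = media-only wells without cells; nearly all actives have a fitted effect of over 55% in size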
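750 cells/well, RPMI + 5% FBS; 2 h settle, compound pin-transfer, 48 h at 37 degrees C. CellTiter-Glo 10 min RT, luminescence. Normalized to DMSO and media-only wells.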
DT40 TDP1 CPT: DT40-hTDP1 cell growth loss with CPT. 12% of 420,000 active. chicken DT40 Tdp1-/-;hTDP1 cells + 20 nM CPT, ATP luminescence, 48 h. Potency, µM (doses to about 46.2 µM), inactives show at the highest dose activity change, negative = growth inhibition, hits mostly inhibitors; also: potency is read from the fitted curve at half-maximal effect; nearly all actives have a fitted effect of over 55% in size
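Chicken DT40 Tdp1-/- cells stably complemented with human TDP1 were seeded at 400 cells/well in medium containing 20 nM camptothecin, exposed to pin-transferred compounds, and grown at 37 °C for at least 48 hr. Viability was read as ATP luminescence.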
HT1080 IDH1KD tx: toxicity to HT-1080 IDH1 knockdown cells (counter line) | HT-1080 IDH1 knockdown viability, ATP luminescence, 48 h | Potency, µM (top dose mostly 46.1 µM), without a hit: top-dose activity, negative = toxicity, hits mostly cytotoxic | 2% of 360,000 active;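 also: potency is read from the fitted curve at half-maximal effect; 0% = DMSO wells and -100% = cell-free medium wells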
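Assay cells: HT-1080 with IDH1 knockdown, 750 per well, RPMI/5% FBS. Exposure: 48 h at 37 °C following 2 h pre-incubation. Read: CellTiter-Glo luminescence; fitted concentration-response, curve class assigned.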
DT40 TDP1 no CPT: qHTS for Inhibitors of human tyrosyl-DNA phosphodiesterase 1 (TDP1): qHTS in cells in absence of CPT; DT40 Tdp1-/- hTDP1 cells, no CPT, ATP luminescence, 48 h; Potency, µM (top dose mostly 46.2 µM), without a hit: at the highest dose activity change, negative = growth inhibition, usual class: inhibitors; 15% of 420,000 active; AID 686978, 2013; also: potency is read from the fitted curve at half-maximal effect; nearly all actives have a fitted effect of over 55% in size
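Readout: luminescence from CellTiter-Glo after 30 min in the dark at RT. Cells: DT40 Tdp1-/- with stable hTDP1, 400/well. Exposure: compounds alone, ≥48 hr, 37 °C.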
The depositor's hits bear a star. Unless noted, calls follow the shape of the dose curve; as a rule, active = well fitted curve in the direction sought with a large enough effect; inconclusive = small, poorly fitted or top-dose-only effect, or another doubt; inactive = no such curve, though single readings can be large; an effect the other way counts as inactive or inconclusive. Unless noted, % is scaled to controls: 0 for no effect and ±100 for the full control effect.

Results for COc1cccc(C(=O)Nc2cccc(C(=O)OCc3cc(=O)n4nc(C(C)C)sc4n3)c2)c1 ?
DT40 TDP1 CPT: -11.4%; DT40 TDP1 no CPT: -16.1%

What do the screens show for `COc1ccc(Cc2c(-c3cccc(Cl)c3)nc3c(C)cc(Br)cn23)c(C)c1`?
IL1B secr inh: inconclusive; HT1080NT lethal: 20.6µM*; DT40 TDP1 CPT: 2.59µM*; HT1080 IDH1KD tx: 23.1µM*; DT40 TDP1 no CPT: 2.59µM*

How did CCCCCC(O)(c1ccc(OCC)cc1)C(CN1CCOCC1)c1ccccc1 (stereo not drawn) do in these assays?
IL1B secr inh: -85.3*; HT1080NT lethal: inconclusive; DT40 TDP1 CPT: inconclusive; HT1080 IDH1KD tx: 16.4µM*; DT40 TDP1 no CPT: 16.4µM*

What do the screens show for `COC(=O)N/N=C\c1ccccc1OC/C=C/c1ccccc1`?
IL1B secr inh: -64.6*; HT1080NT lethal: inconclusive; DT40 TDP1 CPT: inconclusive; HT1080 IDH1KD tx: inconclusive; DT40 TDP1 no CPT: inconclusive

Results for CCc1ccc2[nH]c3nc(SCC(=O)NNC(=O)c4ccc(C(C)(C)C)cc4)nnc3c2c1 ?
IL1B secr inh: -59.1*; HT1080NT lethal: 4.6%; DT40 TDP1 CPT: 20.6µM*; HT1080 IDH1KD tx: -3.8%; DT40 TDP1 no CPT: 16.4µM*

Results for CCCNC(=O)C1(C)CCN(CCC(=O)c2ccc(Br)cc2)C1 (stereo not drawn) ?
IL1B secr inh: -13.8; HT1080NT lethal: -20.4%; DT40 TDP1 CPT: 2.59µM*; HT1080 IDH1KD tx: inconclusive; DT40 TDP1 no CPT: 3.26µM*

Results for O=C1C(CN2CCCC2)CCCC1CN1CCCC1 (stereo not drawn) ?
IL1B secr inh: -7.5; HT1080NT lethal: 6.8%; DT40 TDP1 CPT: 0.517µM*; HT1080 IDH1KD tx: inconclusive; DT40 TDP1 no CPT: 0.517µM*

How did Cc1cc(C(=O)N2CCN(Cc3ccc4c(c3)OCO4)CC2)cs1 do in these assays?
IL1B secr inh: 0.0; HT1080NT lethal: 12.4%; DT40 TDP1 CPT: -7.6%; HT1080 IDH1KD tx: -2.8%; DT40 TDP1 no CPT: -16.9%

Results for CN(Cc1ccccc1)C(=O)c1ccc(NC(=O)Cc2ccc(NC(=O)C3CCCN(C(=O)C4CCCC4)C3)cc2)cc1 (stereo not drawn) ?
IL1B secr inh: 0.0; HT1080NT lethal: -5.6%; DT40 TDP1 CPT: inconclusive; HT1080 IDH1KD tx: -9.3%; DT40 TDP1 no CPT: inconclusive

How did N#Cc1c(N2CCCC(O)C2)nc(N)c2c(N)nc3c(c12)CC(=O)N3C12CC3CC(CC(C3)C1)C2 (stereo not drawn) do in these assays?
IL1B secr inh: 8.8; HT1080NT lethal: -15.8%; DT40 TDP1 CPT: 16.4µM*; HT1080 IDH1KD tx: -14.1%; DT40 TDP1 no CPT: 18.4µM*

How did COc1ccc(N2CC3=C(C2=O)C(c2ccc(Br)cc2)NC(=O)N3C)cc1 (stereo not drawn) do in these assays?
DT40 TDP1 CPT: -6.7%; DT40 TDP1 no CPT: -29.5%

How did Cc1ccccc1C(=O)Nc1ccc(-c2nc3ccc(C(=O)c4ccccc4)cc3[nH]2)cc1 do in these assays?
IL1B secr inh: 24.6; HT1080NT lethal: -21.6%; DT40 TDP1 CPT: 9.2µM*; HT1080 IDH1KD tx: inconclusive; DT40 TDP1 no CPT: 5.17µM*

Results for CCN(CC)S(=O)(=O)c1cccc(C(=O)N[C@H](C(=O)NCc2ccc(Cl)cc2)C(C)C)c1 ?
IL1B secr inh: -22.5; HT1080NT lethal: -3.4%; DT40 TDP1 CPT: 23.1µM*; HT1080 IDH1KD tx: -20.3%; DT40 TDP1 no CPT: 14.6µM*

Results for Clc1ccc(SCCCCn2ccnc2)cc1 ?
IL1B secr inh: -2.1; HT1080NT lethal: -20.4%; DT40 TDP1 CPT: inconclusive; HT1080 IDH1KD tx: -1.4%; DT40 TDP1 no CPT: inconclusive

How did CSCC[C@H](NC(=O)[C@H](Cc1ccccc1)n1c(=O)[nH]c2ccccc2c1=O)C(=O)N[C@@H](Cc1ccccc1)C(=O)O do in these assays?
IL1B secr inh: 15.2; HT1080NT lethal: 3.7%; DT40 TDP1 CPT: 0.5%; HT1080 IDH1KD tx: 8.7%; DT40 TDP1 no CPT: 2.0%

Results for CN(C)c1ccc(C(CNC(=O)c2cccc(C(F)(F)F)c2)N2CCCC2)cc1 (stereo not drawn) ?
DT40 TDP1 CPT: 14.6µM*; DT40 TDP1 no CPT: 16.4µM*

What do the screens show for `COc1ccc(OC)c(NC(=O)CSc2nnc(Cn3nnc4ccccc43)n2C)c1`?
IL1B secr inh: 0.0; HT1080NT lethal: 9.6%; DT40 TDP1 CPT: -20.0%; HT1080 IDH1KD tx: 1.4%; DT40 TDP1 no CPT: -5.5%
